Inconclusive results are not listed. The source made the active and inactive calls. Calls follow the shape of the dose curve; as a rule, active = well fitted curve in the direction sought with a large enough effect; inconclusive = small, poorly fitted or top-dose-only effect, or another doubt; inactive = no such curve, though single readings can be large; an effect the other way counts as inactive or inconclusive. Numbered stars: 1 amine (or outer) side, 2 acyl side, 3 side chain; on linkers, the order of the positions; unused ones are H or OH. Square brackets hold non-standard residues; d marks the D form. Peptide text beside a SMILES is read from it. ξ: configuration not given here. X4 = O=C(C1CC2(c3ccc(O)cc3)c3ccccc3NC2N1[*:1])[*:2]; ξW = NC(Cc1c[nH]c2ccccc12)C(=O)O; ξY = NC(Cc1ccc(O)cc1)C(=O)O
Tests used:
[1] = G06 Cancer Cell Toxicity qHTS against the NCATS CANVASS Library (AID 1347368); also: series mostly up to about 46 µM; nearly all actives have a fitted effect of over 60% in size
In short: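 Cells were plated at 500 per well, then compounds were added over an 11-point range. After 72 hr at 37C, CellTiterGlo was added and luminescence measured as ATP content.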

[2] = MCF7 Cancer Cell Toxicity qHTS against the NCATS CANVASS Library (AID 1347369); also: series mostly up to about 46 µM
In short: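 Cytotoxicity is measured by ATP content: MCF7 cells at 500 per well receive an 11-point compound series and, after 72 hr at 37C, are lysed with CellTiterGlo for luminescence.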

[3] = qHTS for ATAD5 Antagonist screened against the NCATS CANVASS Library (AID 1347370);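 also: HEK293T cells carrying an ATAD5 luciferase reporter co-treated with 10 µM 5-fluorouridine; series mostly up to about 46 µM; nearly all actives have a fitted effect of over 65% in size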
In short: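 Compounds (11-point) co-dosed with 10 µM 5-FUrd for 16 h at 37 °C onto HEK293T-ATAD5 luciferase reporter cells. Viability measured by CellTiter-Fluor fluorescence, then ATAD5 reporter signal by luminescence.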

[4] = J3T Cancer Cell Toxicity qHTS against the NCATS CANVASS Library (AID 1347371);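 also: J3T is a canine glioma cancer cell line seeded at 500 cells per well; series mostly up to about 46 µM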
In short: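 Luminescence from CellTiterGlo, reporting cellular ATP, serves as the viability measure after 72 hr compound treatment of J3T canine glioma cells seeded at 500 cells/well.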

[5] = molecular target: Nuclear receptor subfamily 1 group I member 3 (Homo sapiens) (UniProt Q14994); experiment: qHTS for Constitutive Androstane Receptor (CAR) Antagonist screened against the NCATS CANVASS Library (AID 1347372);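 also: cells stimulated with 50 nM CITCO agonist so inhibition reflects antagonism; luciferase from CYP2B6 promoter reporter driven by hCAR in HepG2 cells; series mostly up to about 46 µM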
Sequence of Nuclear receptor subfamily 1 group I member 3 (Homo sapiens) (Q14994 whole entry, looked up): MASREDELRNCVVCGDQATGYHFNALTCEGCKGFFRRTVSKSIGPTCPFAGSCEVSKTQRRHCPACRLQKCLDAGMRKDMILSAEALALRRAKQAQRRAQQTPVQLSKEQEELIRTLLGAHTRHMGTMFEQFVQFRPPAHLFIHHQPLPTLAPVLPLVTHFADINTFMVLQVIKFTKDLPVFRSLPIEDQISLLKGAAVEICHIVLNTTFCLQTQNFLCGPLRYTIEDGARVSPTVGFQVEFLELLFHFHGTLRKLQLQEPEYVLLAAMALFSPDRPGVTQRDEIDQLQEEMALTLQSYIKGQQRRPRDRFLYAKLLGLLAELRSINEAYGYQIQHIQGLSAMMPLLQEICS
In short: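 Cells were seeded and left 4hr to attach, then received compound at 11 concentrations and 50 nM CITCO. Following 24hr incubation, fluorescence viability and luciferase luminescence were read sequentially.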

[6] = molecular target: Nuclear receptor subfamily 1 group I member 3 (Homo sapiens) (UniProt Q14994); experiment: qHTS for Constitutive Androstane Receptor (CAR) Agonist screened against the NCATS CANVASS Library (AID 1347373);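 also: every well also contained 1.5 µM PK11195 alongside the test compound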
In short: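 Cells were plated and allowed to attach for 4hr, then dosed with compound in an 11-point series alongside 1.5uM PK11195. After 24hr at 37C, viability was measured fluorometrically and CAR-driven CYP2B6 reporter luminescence was recorded.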

[7] = qHTS for Hypoxia signaling pathway (HIF-1) antagonists against the NCATS CANVASS Library (AID 1347374);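 also: HRE-bla ME-180 cells stimulated with cobalt chloride to stabilize HIF-1alpha; series mostly up to about 38 µM; nearly all actives have a fitted effect of over 60% in size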
In short: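 Antagonism scored as loss of CoCl2-driven (60 uM stock added) HRE beta-lactamase signal, read by CCF4 FRET at 460/530 nm. Compounds were tested in an 11-point series on ME-180 reporter cells for 17 hrs at 37C, with parallel CellTiter-Glo cytotoxicity.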

[8] = qHTS for Hypoxia signaling pathway (HIF-1) agonists against the NCATS CANVASS Library (AID 1347375)
In short: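 Cells plated and rested 5 h, compounds pinned in DMSO across 11 concentrations, incubated 17 h at 37C, loaded with CCF4-AM for 2 h, fluorescence read at 460 and 530 nm, then CellTiter-Glo luminescence measured for viability and normalization.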

[9] = 10-beta competent E. coli microbial cell viability qHTS against the NCATS CANVASS Library (AID 1347376); also: series mostly up to about 46 µM
In short: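 Bacterial suspension diluted to 0.2 OD was dosed with compounds, 11-point series, then held overnight at 37C. BacTiter-Glo reagent was added, and after 20 min at room temperature ATP-dependent luminescence was measured.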

[10] = DH5-alpha competent E. coli microbial cell viability qHTS against the NCATS CANVASS Library (AID 1347377); details: outcome: dose series up to 46.1 µM unless noted
In short: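 Bacteria were dispensed at 0.2 OD, then compounds were pin-transferred. Plates were incubated overnight at 37C, after which BacTiter-Glo was added and luminescence measured 20 min later.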

[11] = qHTS for H2AX Agonists against the NCATS CANVASS Library (AID 1347378);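 also: phospho-H2AX S139 level in CHO-K1 lysates by TR-FRET emission ratio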
In short: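 Following overnight seeding, CHO-K1 cells are incubated with a concentration series of compound for 3 hr at 37C (final DMSO 0.76%). Cells are then lysed, detection antibodies added, and emission ratio 665/620 nm recorded after 24 hr at room temperature.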

[12] = qHTS for Inflammasome Signaling Inhibitors: IL-1-beta AlphaLISA screen against the NCATS CANVASS Library (AID 1347379);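 also: human THP-1 cells primed with LPS then triggered with ATP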
In short: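 Secreted IL-1B from human THP-1 cells quantified by AlphaLISA 16 hr after compound addition (final up to 57.5 uM). A 1 hr compound pretreatment preceded inflammasome activation with 250 ng/mL LPS plus 1.25 mM ATP (final).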

[13] = qHTS for Antimalaria activity screened against the NCATS CANVASS Library (AID 1347380);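 also: Plasmodium falciparum strain Dd2 asexual parasites grown in red blood cells; series mostly up to about 29 µM; nearly all actives have a fitted effect of over 40% in size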
In short: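 Compounds are titrated over 11 concentrations onto Dd2 parasite cultures (0.3% parasitemia, 2.5% hematocrit). Growth over 72 h at 37C in low oxygen is measured as SYBR Green DNA fluorescence after lysis.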

[14] = Inflammasome Signaling qHTS Counterscreen: IL-1-beta AlphaLISA counterscreen against the NCATS CANVASS Library (AID 1347381);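 also: cell-free check with purified IL-1β in medium and no THP-1 cells; series mostly up to about 57 µM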
In short: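 Purified IL-1-beta (4 pg/well) + compound, 11-pt conc. series; acceptor beads 6 ug/mL + biotin-Ab 0.6 nM final, 1 h RT; SA-donor 24 ug/ml final, 30 min dark RT; read ex 680/em 615.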

[15] = Cytotoxicity qHTS for assessment of Hepg2 cells membrane integrity screened against the NCATS CANVASS Library (AID 1347387)
In short: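 Cells were seeded at 2000 per well and left overnight to attach. Compounds were pin-transferred to give 0.59 nM - 46 uM in an 11-point series and incubated 5 hr at 37C. CytoTox-ONE reagent was added and, after 10 min at room temperature, fluorescence (ex 560, em 590 nm) was read.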

[16] = qHTS for Activators of p53 Stress Response Pathway screened against the NCATS CANVASS Library (AID 1347388)
In short: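 p53RE-bla HCT-116 cells (4000/well) were plated 5 h at 37C, exposed to compounds for 16 h at 37C over an 11-point concentration series, then loaded with CCF4 for 2 h at room temperature; 460/530 nm emission ratio read.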

[17] = qHTS assay for small molecule disruptors of mitochondrial membrane potential screened against the NCATS CANVASS Library (AID 1347389); also: series mostly up to about 46 µM; nearly all actives have a fitted effect of over 60% in size
In short: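 Mitochondrial depolarization in HepG2 cells is scored as a falling aggregate-to-monomer fluorescence ratio after 1 hr compound exposure and 30 min staining with Mito-MPS dye at 37C, each compound tested as an 11-point titration.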

[18] = Secretion counterscreen for inhibitors of the SERCaMP assay screened against the NCATS CANVASS Library (AID 1347390);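 also: light from luciferase secreted into medium read as a measure of general secretion; series mostly up to about 77 µM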
In short: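 Counterscreen identifying compounds that disrupt secretion, using SH-SY5Y cells with a constitutively secreted Gaussia luciferase reporter. A 20 h compound exposure (top 77 uM) precedes luminescent detection with coelenterazine.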

[19] = qHTS for activators of Nrf2/ARE signaling pathway screened against the NCATS CANVASS Library (AID 1347391); also: nearly all actives have a fitted effect of over 60% in size
In short: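 Beta-lactamase reporter signal, read as 460 and 530 nm emission under 405 nm excitation after 2 h CCF4 loading, reflected ARE activation in HepG2 cells treated 16 h with an 11-point series.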

[20] = qHTS for activators of dead-cell proteases activity screened against the NCATS CANVASS Library (AID 1347392);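 also: luminescence from protease leaking out of membrane-damaged cells cleaving impermeant substrate; rising signal means more cytotoxicity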
In short: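 Cytotoxicity in HepG2 cells was assessed by released protease cleaving AAF-aminoluciferin, with luminescence as signal. Exposure lasted 5 h at 37C across an 11-point series.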

[21] = qHTS for inhibitors of ER calcium dysfunction: SERCaMP assay screened against the NCATS CANVASS Library (AID 1347393);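 also: series mostly up to about 77 µM; lower secreted reporter signal means inhibitor of ER calcium depletion; nearly all actives have a fitted effect of over 40% in size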
In short: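 qHTS in SH-SY5Y reporter cells: 16 h compound pretreatment, 4 h thapsigargin, then secreted Gaussia luciferase measured by luminescence.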

[22] = Vero-766 cells viability qHTS against the NCATS CANVASS Library: Counterscreen for Zika virus inhibition assay (AID 1347394)
In short: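 This cytotoxicity counterscreen uses African green monkey Vero 766 cells in the absence of Zika virus. Compounds are incubated with cells for 72 h, and ATP-based luminescence reports viability.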

[23] = qHTS for inhibitors of Wild type Zika virus screened against the NCATS CANVASS Library (AID 1347396);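 also: ATP luminescence of surviving cells so rescue from viral cell killing; series mostly up to about 46 µM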
In short: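 Luminescent CellTiter Glo read-out of virus-induced cytotoxicity, 72 h post-infection, in Vero 766 cells. Compounds were tested at 11 concentrations; uninfected, vehicle-treated wells defined 100% inhibition.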

[24] = Viability qHTS for inhibitors of the SERCaMP assay screened against the NCATS CANVASS Library (AID 1347400); also: series mostly up to about 92 µM; nearly all actives have a fitted effect of over 70% in size
In short: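 Seed SH-SY5Y-GLuc SERCaMP MJH297 cells at 1000 per well, incubate 4 h, add compounds across an 11-point range, incubate 48 h at 37C, then add CellTiter-Glo and read luminescence.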

Measured: Potency

CC[C@H](C)[C@H](NC(=O)C(Cc1ccc(O)cc1)NC(=O)C(Cc1c[nH]c2ccccc12)NC(=O)[C@H](C)N)C(=O)N1C(C(=O)NC(Cc2ccc(O)cc2)C(=O)O)CC2(c3ccc(O)cc3)c3ccccc3NC12 (some centres undefined) (H-A[ξW][ξY]I[X4][ξY]-OH)
inactive: all assays above
